Hit rate of the full screen: of about 97,000 compounds, about 140 (0.14%) were called active. The sample holds actives, similar compounds and a random draw of the others, so the mix is not that of the screen. Values without a mark were called inactive.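 Rule for the calls: active = inhibition above the screen-wide mean inhibition plus 3 SD (cut at about 15% in these data); inactive = the rest.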

The target of the test is Ephrin type-B receptor 4 (Homo sapiens) (UniProt P54760). Kind of test: EphB4-ephrin-B2 interaction antagonists, primary screen, biochemical, TNYL-RAW peptide probe, fluorescence polarization (AID 720).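 Note: 0% = DMSO wells and 100% = excess unlabeled TNYL-RAW peptide.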 The following applies: EphB4 LBD / TNYL-RAW-Alexa532 peptide, at 7 µM, stronger effect = higher value. (Polarisation of emitted light reports the rotation of a fluorescent probe.)
Chain of Ephrin type-B receptor 4 (Homo sapiens) (P54760 whole entry, looked up, the tested form may be a part): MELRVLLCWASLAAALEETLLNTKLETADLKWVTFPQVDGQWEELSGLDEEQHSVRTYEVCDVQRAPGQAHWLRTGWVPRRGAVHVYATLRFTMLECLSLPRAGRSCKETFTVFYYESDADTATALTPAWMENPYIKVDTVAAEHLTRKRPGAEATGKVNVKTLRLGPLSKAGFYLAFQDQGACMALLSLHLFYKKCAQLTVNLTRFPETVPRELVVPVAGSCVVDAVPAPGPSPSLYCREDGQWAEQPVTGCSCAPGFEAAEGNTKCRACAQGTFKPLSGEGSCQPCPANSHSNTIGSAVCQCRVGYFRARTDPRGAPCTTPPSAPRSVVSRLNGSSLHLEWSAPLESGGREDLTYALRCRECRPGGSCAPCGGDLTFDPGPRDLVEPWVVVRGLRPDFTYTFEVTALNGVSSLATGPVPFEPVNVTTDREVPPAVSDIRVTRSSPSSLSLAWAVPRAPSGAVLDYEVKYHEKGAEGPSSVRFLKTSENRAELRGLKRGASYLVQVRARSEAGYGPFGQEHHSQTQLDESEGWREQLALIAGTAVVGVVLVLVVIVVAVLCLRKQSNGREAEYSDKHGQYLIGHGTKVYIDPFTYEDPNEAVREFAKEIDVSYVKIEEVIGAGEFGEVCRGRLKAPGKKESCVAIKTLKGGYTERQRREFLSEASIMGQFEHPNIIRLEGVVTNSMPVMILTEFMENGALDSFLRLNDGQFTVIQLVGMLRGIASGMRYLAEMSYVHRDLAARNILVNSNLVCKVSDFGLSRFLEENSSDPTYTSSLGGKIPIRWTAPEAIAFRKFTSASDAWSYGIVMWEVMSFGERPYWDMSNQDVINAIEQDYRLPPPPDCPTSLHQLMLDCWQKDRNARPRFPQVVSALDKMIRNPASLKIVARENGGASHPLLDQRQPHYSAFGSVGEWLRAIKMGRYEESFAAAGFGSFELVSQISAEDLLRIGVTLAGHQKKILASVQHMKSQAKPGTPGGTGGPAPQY
Take `CC1=CC(C)(C)Nc2ccc(OC(=O)C(Cc3ccccc3)N3C(=O)C4CCCCC4C3=O)cc21` (configuration not stated): the inhibition (as a rule, the relative decrease from the control value, in per cent) was -0.93%.
As for `COC(=O)c1ccc(CSc2ccc3nnc(-c4ccccc4)n3n2)o1`, the inhibition was -1.52%.
For the molecule `Cc1nc(NNC(=O)c2ccccc2)cc(-c2ccccc2)n1`, the inhibition was 8.09%.
To `CCOc1cc(N2CCOCC2)c(OCC)cc1NC(=O)COc1cccc2cccnc12` belongs 17.3% (active); to `Nc1nc(C23CC4CC(CC(C4)C2)C3)cs1`, -1.67%.
As to `COc1ccc(CC(NC(C)=O)C(=O)N2CCN(C(=O)Nc3cccc(Cl)c3)CC2)cc1OC` (configuration not stated), the inhibition was -2.32%.
The result for `COCCn1c(SCc2nc3cc(OC)c(OC)cc3c(=O)[nH]2)nnc1-c1ccncc1` reads 5.33%; that for `CCCCNC(=O)CSc1nc2n[nH]c(C)c2c(=N)n1-c1cccc(Cl)c1C`, 6.52%; that for `c1ccc(-n2nc3ccccc3n2)cc1`, 1.16%.
To `COc1ccc(OCCCC(=O)Oc2ccc(OC)cc2)cc1` belongs 5.05%; to `S=c1[nH]nc(CSCc2ccc(Cl)cc2Cl)n1-c1ccccc1`, 8.29%; to `O=C(C1=C(O)C(=O)N(Cc2ccccc2)C1c1cccnc1)c1ccco1` (configuration not stated), 27% (active).
To `CCCCNC(=S)NNC(=O)c1cc(C)on1` belongs -0.6%.
Take `O=C(NCCc1ccccn1)c1cc(C(=O)C2CCCCC2)c[nH]1`: the inhibition is 1.78%.
The result for `O=C1CSC(c2ccc(Cl)cc2)N1` (configuration not stated) reads -6.27%.
As for `CCOC(=O)c1[nH]c(C)c(C(=O)OCC(=O)N2c3ccccc3CC2C)c1C` (configuration not stated), the inhibition is 2.53%.
The result for `CCN1CCC(=NNC(=O)c2ccc(C)c([N+](=O)[O-])c2)CC1` reads 8.39%; that for `COc1ccc(NC(=O)/C(Cl)=C(/Cl)S(=O)Cc2ccc(C)cc2)cn1` (configuration not stated), 7.2%.
Regarding `CCOc1cc(NC(=O)c2cnccn2)c(OCC)cc1NC(=O)c1ccc(C)cc1`, the inhibition was -6.39%.
`CCCCOc1ccc(CSC(=N)N)cc1[N+](=O)[O-]`: the inhibition is -6.89%.
To `Cc1ccc(NC(=O)C(C)c2cccc(C(=O)c3ccccc3)c2)cc1` (configuration not stated) belongs -1.1%; to `O=C(OCN1C(=O)c2ccccc2C1=O)/C(=C\c1ccco1)NC(=O)c1ccccc1`, -9.89%; to `Cc1cccc(C)c1NC(=O)CCS(=O)(=O)c1cccc2nsnc12`, 7.08%.
To `CC(C)C(=O)NC(NC(=S)NC1CCS(=O)(=O)C1)C(Cl)(Cl)Cl` (configuration not stated) belongs 2.04%; to `CCn1cc(C(=O)N/N=C(/C)c2ccc(F)cc2)c(=O)c2cc(F)c(N3CCCC3)cc21`, 5.77%.
The result for `COc1ccc(C2C(C(C)=O)=C(O)C(=O)N2Cc2cccnc2)cc1` (configuration not stated) reads 1.74%; that for `C=CCNC(=O)c1sc(SC)cc1-c1ccc(Cl)cc1`, -2.13%.
As to `CCOC(=O)c1ccc2c(c1)nc(C)n2CC`, the inhibition is -0.83%.
To `COc1cccc(C(=O)NNC(=O)c2ccccc2Br)c1` belongs -7.4%; to `CCc1cccc2c(C=C(C#N)C#N)cn(CC(=O)N3CCCCC3)c12`, -0.37%; to `CCOC(=O)C1=C(c2ccccc2)O/C(=C(/C(=O)OC)C(F)(F)F)S1`, -6.59%.
The result for `Cc1ccc(SCC(=O)NC(=O)NCc2ccco2)c(C)c1` reads -1.3%; that for `CC(=O)Nc1cccc(/C(C)=N/NC(=O)c2ccccc2Cl)c1`, 2.34%.
As to `O=C(CNC(=O)c1cc2c(s1)CCC2)Nc1ccccc1Br`, the inhibition was -5.12%.
As for `CN(C)/C=C(/C(=O)c1ccc(Cl)cc1)S(=O)(=O)c1ccccc1`, the inhibition is -11.6%.
The result for `Cc1ccc(-c2nn(-c3ccccc3)cc2/C=N/NC(=O)c2ccc3c(c2)OCO3)cc1` reads -6.96%.
`Cn1c2ccccc2n2c(=O)c(=O)n(CC(=O)c3ccc(F)cc3)nc12`: the inhibition was 0.04%.
As for `CCOC(=O)C1Sc2[nH]c(=O)sc2C(c2ccc(Cl)cc2)C1C(=O)OCC` (configuration not stated), the inhibition was 6.17%.
To `Cc1cccc(N2CCN(C(=O)CN(C)S(=O)(=O)c3ccc4c(c3)CCC(=O)N4)CC2)c1C` belongs 3.05%.
As to `O=S(=O)(NN=C1CCCCCCC1)c1ccc(Br)cc1`, the inhibition is 5.67%.
To `O=c1nc(N2CCOCC2)nc2n1CCO2` belongs -6.76%; to `COC(=O)c1cc(OC)ccc1-c1ccc(OC)cc1`, -6.72%.
With `CC(C)CNC(=S)NNC(=O)c1nn(C)cc1Cl`, the inhibition was 7.68%.
For the molecule `C=CCOc1c2ccc(C(=O)N(CC)c3ccc(OC)cc3)cc2nn1C`, the inhibition is 0.66%.
On to `C=CCOc1cccc(CNn2cn[nH]c2=S)c1`, for which the inhibition was -3.4%.
Regarding `CCn1nc(C)c(NC(=O)/C=C/c2ccc(OC)c(COc3ccc(Br)cc3)c2)c1C`, the inhibition was 7.03%.
As to `CC(C)Cc1oc(C(=O)O)cc1CN`, the inhibition is -0.3%.
Take `O=C(CSC1=Nc2ccccc2C2=NC(CC(=O)NCc3ccco3)C(=O)N12)NCc1ccco1` (configuration not stated): the inhibition is -6.96%.
To `O=[N+]([O-])c1ccc(N2CCN(S(=O)(=O)c3ccc4ccccc4c3)CC2)cc1NCc1ccco1` belongs 0.12%; to `COc1ccc(CNC(=O)CCn2cccc2)cc1`, -2.06%; to `CCOc1cc(NC(=O)c2ccco2)c(OCC)cc1NC(=O)COc1ccccc1`, -10%.
As for `Nc1ccc(C(=O)OCC(=O)NC2CCCc3ccccc32)cc1[N+](=O)[O-]` (configuration not stated), the inhibition was -2.7%.
To `O=C(Nc1cccn(Cc2c(Cl)cccc2Cl)c1=O)c1ccc(Cl)cc1` belongs 4.57%; to `CCOc1cc(N2CCOCC2)c(OCC)cc1NC(=O)COC(=O)[C@H](Cc1c[nH]c2ccccc12)NC(C)=O`, 5.55%; to `CCOc1ccc(Nc2nc(Cc3nnc(SCC(=O)c4ccc(C)cc4)o3)cs2)cc1`, 2.63%.
Consider `Cc1ccc(N2C(=O)CC(Sc3ncn[nH]3)C2=O)cc1` (configuration not stated), for which the inhibition was 0.58%.
To `O=C(COc1ccc(Cl)cc1)N1CCN(S(=O)(=O)c2ccc(Cl)cc2)CC1` belongs 0.78%; to `Cc1cc(=O)oc2cc(OC(C)C(=O)Nc3ccc(N4CCOCC4)cc3)ccc12` (configuration not stated), 8.06%; to `CCOC(=O)c1sc(C)c2c1NC(C)(c1cccc3ccccc13)NC2=O` (configuration not stated), 13.2%.
Consider `CCOc1ccc(NC(=O)CCS(=O)(=O)c2ccc3c(c2)CCCN3C(=O)CC)cc1`, for which the inhibition is 8.53%.
To `CC(C)c1ccc(N2CCN(C(=O)c3ccccc3NC(=O)/C=C(\C(=O)O)c3ccccc3)CC2)cc1` belongs -2.32%; to `S=C(NCCC1=CCCCC1)Nc1ccccc1`, 4.71%.
To `O=C(Nc1ccccc1[N+](=O)[O-])C1C(c2ccccc2)=C1c1ccccc1` belongs 2.26%; to `Oc1ccc(CNc2ccccc2O)cc1`, -12.7%.
Take `C=C(C)CNC(=S)/N=c1\scc(C)n1CC`: the inhibition is -8.88%.
The result for `Cc1cccc(C)c1N1CCN(S(=O)(=O)N2CCOCC2)CC1` reads 3.9%; that for `COc1ccc(/C(O)=C2\C(=O)C(=O)N(Cc3ccco3)C2c2ccc(OC)cc2OC)cc1` (configuration not stated), -7.3%; that for `CC(=O)Oc1ccc(NC(=O)CCC2CCCCC2)c(C(=O)O)c1`, 4.49%.
Take `COC(=O)Cc1cc(=O)oc2c(C)c(O)ccc12`: the inhibition was -7.76%.
The result for `CCc1nn(-c2cc(Oc3cccc4ccccc34)nc(-c3ccccc3)n2)c(N)c1C#N` reads -9.42%; that for `O=C1CCCC2=C1C(c1ccccc1)n1c(s/c(=C/c3cccc(F)c3)c1=O)=N2` (configuration not stated), 1.22%; that for `COC(=O)c1ccc(NC(=O)C23CC4CC(C2)CC(n2cnc(Cl)n2)(C4)C3)cc1`, 3.33%.
To `CC(C)CNC(=O)CC(c1ccccc1)c1c(O)ccc2ccccc12` (configuration not stated) belongs 2.89%; to `CC(C)(C)n1nnnc1C(c1ccc(Cl)cc1)N1CCSCC1` (configuration not stated), 3.05%; to `CCC(C)(C(=O)NC1CCCCC1)N(C)C(=O)c1ccc2c(c1)OCO2` (configuration not stated), 3.83%.
Regarding `CC(C)CC(N=C1NC(C)(C)Cc2ccccc21)C(=O)O` (configuration not stated), the inhibition is 0.51%.
On to `CCCc1nnc(NC(=O)c2cccs2)s1`, for which the inhibition was -2.26%.
The result for `CN(C)c1nc2n(c(=O)n1)CCO2` reads 17.6% (active); that for `CSc1cc(C)n(-c2ccccc2C)c(=S)c1C(C)=O`, -5.85%; that for `Cc1cc(Nc2ccccc2)nc(N)n1`, -7.64%.
To `COc1ccc2c(c1)C(C)=CC(C)(C)N2C(=O)Nc1ccccc1` belongs 6.35%; to `CCCCCCC12CCC(C(=O)O)(CC1)CC2`, -4.95%; to `COCCN(C(=O)c1ccco1)c1nnc(-c2ccc(OC)cc2)s1`, 0.8%.
For the molecule `CCOc1ccc(NC(=O)CN(C)CC(=O)Nc2cccc(Cl)c2C)cc1OCC`, the inhibition is -10.2%.
For `O=C(N/N=C/c1ccc(O)cc1)/C(=C/c1ccc([N+](=O)[O-])cc1)NC(=O)c1ccccc1`, the inhibition was -1.89%.
Take `O=C(ON=C1CCN(S(=O)(=O)c2ccccc2)CC1)c1ccc(Cl)cc1`: the inhibition is -2.79%.
The result for `O=C(N/N=C\c1ccc(-c2ccc(Cl)c(Cl)c2)o1)C(=O)N1CCCC1` reads -0.37%; that for `CNC(=O)CN1C(=O)c2ccccc2S1(=O)=O`, -4.4%.
On to `CC(=O)c1cccc(NC(=O)N2CCCC2C(=O)NCCC(C)C)c1` (configuration not stated), for which the inhibition was 3.74%.
To `O=C(Nc1cccc(NC(=O)c2ccco2)c1)c1cnccn1` belongs -6.85%; to `CCC1CCCCN1C(=O)Nc1cccc(NC(=O)N2CCCCC2CC)c1` (configuration not stated), 16.1% (active).
The result for `C=CCN1C(=O)C(Cc2cccc(Cl)c2)S/C1=N/N=C/c1ccco1` (configuration not stated) reads 2.87%; that for `CCCOC(=O)c1[nH]c2c(c1C)C(=O)CC(c1cccs1)C2` (configuration not stated), 3.13%.
To `O=C(COC(=O)c1n[nH]c2ccccc12)NCc1ccccc1` belongs 1.83%; to `Cc1ccccc1OC(=O)Cn1c(C(F)(F)F)nc2ccccc21`, -8.85%.
On to `Cc1ccc(CCN2CC(C(=O)O)CC2=O)cc1` (configuration not stated), for which the inhibition is -3.41%.
With `Cc1ccc2c(c1)-c1c(ssc1=S)C(C)(C)N2C(=O)CN1C(=O)c2ccccc2C1=O`, the inhibition is 10.6%.

These data come from PubChem BioAssay AID720 (The Scripps Research Institute Molecular Screening Center, 2007).
